Data from PubChem BioAssay (NCATS).
Results filed as inconclusive are left out. Values without a mark were called inactive. Active and inactive are the calls of the source. Calls follow the shape of the dose curve; as a rule, active = well fitted cell-killing curve with a large enough effect; inconclusive = small, poorly fitted or top-dose-only effect; inactive = no such curve, though single readings can be large or run the other way.

Assay: qHTS of pediatric cancer cell lines to identify multiple opportunities for drug repurposing: Primary screen for Saos-2 cells (AID 1347097); also: nearly all actives have a fitted effect of over 40% in size
Details: Saos-2 viability, CellTiter-Glo ATP luminescence, 48 h; series mostly up to 46 µM; activity change, negative = cytotoxic: at the top concentration
Excerpt: Drug repurposing or repositioning has been offered as a strategy for drug development in oncology programs. This approach has special potential for childhood cancers and other rare or orphan diseases, where the expected return on new drug development has been a disincentive to pharmaceuticals. […] In this project we exploit the poly-pharmacology of drugs to discover new indications via phenotypic screening of a panel of 19 well-characterized cell lines derived from solid tumors seen in children and adolescents. The goal is to identify approved drugs with previously unrecognized anticancer properties that has the potential to reveal new mechanisms and biological processes involved in carcinogenesis or drug resistance. We employed a titration-based paradigm (quantitative high-throughput screening or qHTS), where all compounds were tested at multiple concentrations for their effect on cell viability. Concentration-response curves (CRCs) were derived directly from the primary screen, and both potency and efficacy values were used to identify compounds with robust bioactivity profiles. We screened the NIH Chemical Genomics Center (NCGC) Pharmaceutical Collection (NPC) and Mechanism Interrogation Plate (MIPE) small molecule collections of approved and investigational compounds against these cell lines; and measured metabolically active cells after 48 hours of compound treatment as a proxy for cell viability. […] Assay Submitter: Nathalia J. Martinez, National Center for Advancing Translational Sciences, National Institutes of Health, Rockville, MD, USA; email: natalia.martinez@nih.gov Shen, M et al. Quantitative high-throughput phenotypic screening of pediatric cancer cell lines identifies multiple opportunities for drug repurposing. Oncotarget 2017 Dec 19;9(4):4758-4772. PMID 29435139.
The cells were obtained from University of North Carolina (UNC), Pediatric Preclinical Testing Program (PPT), and Coriell Institute (CI). qHTS cell viability assay: Cells were assayed in growth media at a density of 500-1,000 cells/well. Five microliters of cells were dispensed into 1,536-well, white, solid-bottom, TC-treated plates (Greiner Bio One) using a multidrop dispenser and incubated at 37 degrees C, 5% CO2, under a humidified atmosphere for 5 hours. Twenty-three nanoliters of compounds and controls (neutral control DMSO or positive control bortezomib at final concentration of 2.3 µM) were subsequently transferred by Kalypsys pintool. For primary screens, the MIPE collection was tested at 11-point dilutions (final concentrations range from 0.78 nM to 46 µM) and the NPC collection at 8-point dilutions (final concentrations range from 0.59 nM to 46 µM). Compounds tested in follow-up screens were assayed at 11-point dilutions. Cells were incubated for 48 hours, followed by addition of 3 µL of CellTiter-Glo (Promega). After a 15 min incubation at room temperature, samples were analyzed for luminescence intensity using a ViewLux High-throughput CCD imager equipped with clear filters.
% is scaled to controls: 0 for no effect and ±100 for the full control effect; potency is read from the fitted curve at half-maximal effect.

Row | Structure (SMILES) | activity change, negative = cytotoxic | Potency
1 | Cn1cc(C=C2C(=O)Nc3cccnc32)c2ccccc21 | 0.562% | –
2 | COc1ccc(-c2nc(N3CCOCC3)c3sc(CN(C)c4ncc(C(=O)NO)cn4)cc3n2)cn1 | – | 0.0066 µM (active)
3 | COc1ccc2c3c1OC1C[C@@H](O)C=C[C@@]31CCN(C)C2 (stereo not given in full) | -2.64% | –
4 | O=C(N[C@@H](c1ccccc1)[C@@H]1CCCCN1)c1cccc(C(F)(F)F)c1Cl | 9.11% | –
5 | CN(C)c1cc(NC(=O)CNC(C)(C)C)c(O)c2c1C[C@@H]1C[C@H]3[C@H](N(C)C)C(=O)C(C(N)=O)=C(O)[C@@]3(O)C(=O)C1=C2O | 12.5% | –
6 | O=C1NC(=O)C(=Cc2cccc(C(F)(F)F)c2)S1 | -6.51% | –
7 | CO[C@H]1C[C@@H]2CC[C@@H](C)[C@@](O)(O2)C(=O)C(=O)N2CCCC[C@@H]2C(=O)O[C@H]([C@H](C)C[C@@H]2CC[C@H](OCCO)[C@H](OC)C2)CC(=O)[C@H](C)C=C(C)[C@@H](O)[C@@H](OC)C(=O)[C@H](C)C[C@H](C)C=CC=CC=C1C | – | 3.32 µM (active)
8 | Cc1[nH]c(C=C2C(=O)Nc3ccc(S(=O)(=O)Cc4c(Cl)cccc4Cl)cc32)c(C)c1C(=O)N1CCC[C@H]1CN1CCCC1 | – | 18.7 µM (active)
9 | O=c1c(O)c(-c2ccc(O)cc2)oc2cc(O)cc(O)c12 | 0.88% | –
10 | C=CCc1ccc(O)c(-c2ccc(O)c(CC=C)c2)c1 | – | 18.7 µM (active)
11 | O=c1ccn([C@@H]2O[C@H](CO)[C@H](O)[C@H]2O)c(=O)[nH]1 | 26.5% | –
12 | O=c1cc(N2CCOCC2)oc2c(-c3cccc4c3sc3ccccc34)cccc12 | – | 18.7 µM (active)
13 | CC1(C)CCC(CN2CCN(c3ccc(C(=O)NS(=O)(=O)c4ccc(NCC5CCOCC5)c([N+](=O)[O-])c4)c(Oc4cnc5[nH]ccc5c4)c3)CC2)=C(c2ccc(Cl)cc2)C1 | – | 14.8 µM (active)
14 | O=C(Nc1cc(Cl)cc2c1[nH]c1cnccc12)c1cccnc1 | -5.11% | –
15 | N#Cc1ccc(NC(=O)Nc2ccccc2Br)c2n[nH]nc12 | -6.69% | –
16 | CC1=C(/C=C/C(C)=C/C=C/C(C)=C/C(=O)Nc2ccc(O)cc2)C(C)(C)CCC1 | – | 23.7 µM (active)
17 | NC(=O)NN=Cc1ccc([N+](=O)[O-])o1 | 46.3% | –
18 | O=C1NC(=O)C(c2ccccc2)(c2ccccc2)N1 | -13% | –
19 | O=C1c2c(O)cc(O)cc2O[C@H](c2cc(O)c(O)c(O)c2)[C@H]1O | – | 23.5 µM (active)
20 | COC(=O)C1=CO[C@@H](O)[C@@H]2C(CO)=CC[C@@H]12 | -18.7% | –

Row | Structure (SMILES) | activity change, negative = cytotoxic | Potency
21 | CC=CC(=O)N(CC)c1ccccc1C | 13.5% | –
22 | CC(=Cc1ccccc1)C=C1SC(=S)N(CC(=O)O)C1=O | 1.75% | –
23 | C[N+](C)(C)CCCCCC[N+](C)(C)C | -3.15% | –
24 | NC(=O)c1cccc2[nH]c(-c3ccc([C@H]4CCCN4)cc3F)nc12 | -14.2% | –
25 | NS(=O)(=O)c1cccc2c1C(=O)c1cccc(O)c1C2=O | – | 0.264 µM (active)
26 | COc1ccc2cc(-c3nc(-c4ccc(S(C)=O)cc4)[nH]c3-c3ccncc3)ccc2c1 (stereo not given) | 0.504% | –
27 | C[C@@H](O)[C@H]1C(=O)N2C(C(=O)O)=C(S[C@@H]3CN[C@H](C(=O)N(C)C)C3)[C@H](C)[C@H]12 | – | inactive
28 | COc1ccc(Cc2ccc(NC(N)=O)cc2)cc1-c1cccc(Cl)c1 | -0.0894% | –
29 | CS(=O)c1ccc(-c2nc(-c3ccc(F)cc3)c(-c3ccncc3)[nH]2)cc1 (stereo not given) | – | 10.8 µM (active)
30 | C=C1C(=O)[C@@]23C(CC[C@@H]1[C@H]2O)[C@@]12CO[C@]3(O)[C@@H](O)[C@@H]1C(C)(C)CC[C@@H]2O (stereo not given in full) | – | 4.69 µM (active)
31 | CO[C@@H](C(=O)N1Cc2[nH]nc(NC(=O)c3ccc(N4CCN(C)CC4)cc3)c2C1)c1ccccc1 | – | 0.833 µM (active)
32 | C[N+](C)(C)CC(=O)O | 20.5% | –
33 | O=c1cc(-c2ccc(O)cc2)oc2cc(O)cc(O)c12 | – | 14.8 µM (active)
34 | CCC(CC)[C@H](NC(C)=O)[C@@H]1[C@H](O)[C@@H](C(=O)O)C[C@@H]1N=C(N)N | -15.3% | –
35 | O=C(CCc1ccc(O)cc1)c1c(O)cc(O)cc1O[C@@H]1O[C@H](CO)[C@H](O)[C@H](O)[C@H]1O | -2.17% | –
36 | O=c1[nH]cnc2c1ncn2[C@H]1CC[C@@H](CO)O1 | -9.94% | –
37 | CNC1CCC(N(Cc2cccc(-c3ccncc3)c2)C(=O)c2sc3c(F)ccc(F)c3c2Cl)CC1 (stereo not given) | – | 18.7 µM (active)
38 | CC(C)n1cnc2c(NCCCCCCNC(=O)OC(C)(C)C)nc(NCCO)nc21 | 0.196% | –
39 | CC(=O)N[C@@H](CS)C(=O)O | 37.5% | –
40 | COc1ccc(-n2c(C)c([N+](=O)[O-])c3ccc(O)cc32)cc1 | -0.98% | –
